Source: PubChem
Most compounds without a hit are left out; they make up all but 12% or so of the library.
HP1b chromo inh: inhibitors of HP1-beta chromodomain binding to methylated histone tails | AlphaScreen HP1-beta / biotin-H3K9me3 peptide binding | Potency, µM (highest dose often 114 µM), actives largely listed as inhibitors | 390,000 compounds, 0.56% hits | AID 540317; further: nearly all actives have a fitted effect of over 70% in size
Target sequence (P83916 whole entry, looked up): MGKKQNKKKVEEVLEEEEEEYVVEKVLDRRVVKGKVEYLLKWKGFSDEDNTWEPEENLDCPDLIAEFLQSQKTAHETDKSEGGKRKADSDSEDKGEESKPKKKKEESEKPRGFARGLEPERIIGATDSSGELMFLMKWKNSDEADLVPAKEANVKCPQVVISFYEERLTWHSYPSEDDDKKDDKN
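AlphaScreen: HP1-beta (50 nM) preformed 30 min with biotin-H3(1-18)K9me3 peptide (50 nM) in PBS pH 7.4, 0.01% Tween-20. Compound added for 30 min at RT, then streptavidin donor/nickel chelate acceptor beads (10 ug/mL) for 30 min.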
PI5P4Ka inh: PI5P4K alpha (human) kinase inhibition; PI5P4Kalpha enzyme, ADP-Glo luminescence, 60 min; active compounds read low; 330,000 compounds, 1.2% hits; P48426; AID 652105; max response, %; active means max response of -50% or lower; inconclusive means between -30% and -50%; inactive means -30% or higher; further: value at the top dose of about 77 µM
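Human PI5P4Kalpha with substrate in 0.038 M HEPES pH 7.4, 0.28 mM EGTA, 0.1% CHAPS, 5% DMSO; reaction started with 5 microM ATP (final), 60 min at room temperature. ADP formed read by ADP-Glo luminescence.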
G9a block: blocks human histone lysine methyltransferase G9a. G9a H3K9 monomethylation, AlphaScreen, 2 h. Q96KQ7. 350,000 compounds, 8.8% hits. Potency, µM (titrated, usually from 102 µM), actives largely listed as inhibitors; further: nearly all actives have a fitted effect of over 75% in size
Target sequence (Q96KQ7 913-1193 limits assumed): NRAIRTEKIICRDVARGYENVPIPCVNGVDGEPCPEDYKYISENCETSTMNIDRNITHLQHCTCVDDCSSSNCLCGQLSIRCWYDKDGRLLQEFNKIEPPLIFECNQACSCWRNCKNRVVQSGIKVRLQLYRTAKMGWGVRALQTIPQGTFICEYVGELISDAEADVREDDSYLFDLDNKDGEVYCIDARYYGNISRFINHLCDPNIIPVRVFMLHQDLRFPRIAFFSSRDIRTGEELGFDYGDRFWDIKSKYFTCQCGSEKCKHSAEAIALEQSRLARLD
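Step 1: enzyme (final 20 nM) with compound, 15 min RT. Step 2: substrate peptide 500 nM and SAM 20 uM, 2 h RT. Step 3: anti-H3K9me1 antibody and AlphaScreen beads, 10 min, then plate read.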
PLK1 PBD block: inhibitors of human PLK1 polo-box domain binding; Plk1 PBD binding of FITC phosphopeptide, fluorescence polarization; Potency, µM, usual class: inhibitors; 360,000 compounds, 2.8% hits; P53350; further: series mostly up to about 57 µM; nearly all actives have a fitted effect of over 65% in size
JMJD2A Tudor: blocks the human JMJD2A Tudor domain | O75164 | AlphaScreen JMJD2A-Tudor / H3K4me3 peptide binding | Potency, µM (highest dose often 114 µM), most hits filed as inhibitors | 390,000 compounds, 4.4% hits | AID 504339; further: nearly all actives have a fitted effect of over 50% in size
BAZ2B inh: BAZ2B (human) inhibition | Q9UIF8 | AlphaScreen BAZ2B-H3K14Ac peptide displacement | Potency, µM (series often up to 114 µM), most hits filed as inhibitors | 360,000 compounds, 4.4% hits | AID 504333; further: nearly all actives have a fitted effect of over 60% in size
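Multi-concentration screen (max 110 uM) measuring displacement of acetylated histone H3 peptide from BAZ2B by AlphaScreen, using 50 nM protein, 50 nM peptide and 10 ug/mL streptavidin donor plus Ni-chelate acceptor beads.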
A number is an active result; – = inactive; ? = inconclusive; · = not tested or not shown; [ ] = another dose, or the depositor's remark. Unless noted, the call rests on the fitted dose curve; in most records, active means well fitted curve in the direction sought with a large enough effect; inconclusive means small, poorly fitted or top-dose-only effect, or another doubt; inactive means no such curve, though single readings can be large; an effect the other way counts as inactive or inconclusive.

SMILES	HP1b chromo inh	PI5P4Ka inh	G9a block	PLK1 PBD block	JMJD2A Tudor	BAZ2B inh
O=C(O)CCn1cnc2onc(-c3ccccc3Cl)c2c1=O	?	·	?	·	50µM	50µM
Cn1c(=O)c(-c2ccc(Cl)cc2)nc2cnc(Oc3ccccc3)nc21	·	·	–[12.7 µM]	·	·	·
O=C(c1cccc(S(=O)(=O)NCc2ccccc2)c1)N1CCN(c2ccccc2Cl)CC1	–	–	·	–	–	·
COc1ccccc1C(C)Nc1ccc(S(=O)(=O)N2CCN(C)CC2)cc1[N+](=O)[O-] (stereo not drawn)	?	–	?	–	35.5µM	39.8µM
NC(=O)CC(NC(=O)c1cccc(Br)c1)c1ccc(N2CCN(c3ccc(F)cc3)CC2)c([N+](=O)[O-])c1 (stereo not drawn)	–	–	44.7µM	–	?	?
CCN(CC)c1cc(C)c2ccccc2n1	–	–	1.1µM	–	?	–
Cc1ccccc1Nc1cc(C(=O)NCC2CCCO2)c2ccccc2n1 (stereo not drawn)	–	–	–	11µM	–[11.4 µM]	–
CC1CCN(C2CCN(C(=O)c3ccccc3F)CC2)CC1	?	–	28.2µM	–	0.891µM	?
CN(C(=O)c1ccc(NC(=O)Cc2cccc(NC(=O)C3CCN(C(=O)C4CCCCC4)CC3)c2)cc1)C1CCCC1	–	–	–[2.33 µM]	–	–	–
CCOC(=O)[C@]12CCCC=C1N(Cc1ccccc1)C(=O)[C@H](CC(=O)NCc1ccccc1)C2	·	–	·	–	·	·
CN(Cc1ccccc1)C(=O)COC(=O)c1ccc(=O)n(Cc2ccccc2)n1	–	–	–[0.501 µM]	–	–	–
COc1cc(/C=N/S(=O)(=O)CCc2ccccc2)cc(OC)c1O	–	–	50µM	–	–	–
COc1ccc([C@@H](OC)[C@@]2(Cc3ccc(O)cc3)N=C(N)N(C)C2=O)cc1	–	–	–[0.501 µM]	–	–	–
CCOc1ccc(-n2c(-c3ccccc3)c[n+]3c2CCC3)cc1	–	–	–[12.7 µM]	–	–	–
CCOC(=O)c1c(CSC(=N)N)n(-c2ccc(Br)cc2)c2cc(Br)c(OC(C)=O)cc12	–	–	71µM	–	–	?
COc1cccc(C(=O)Nc2ccc(NC(C)=O)cn2)c1	–	–	–	–	–	–
CC(=O)Oc1ccc(N2C(=O)CCC2=O)cc1	–	–	–[0.0925 µM]	–	–	–
Cc1ccccc1NCCNc1ccccc1C	–	·	45µM	–	–	?
Clc1ccc(NCc2nc3ccccc3n2CCOc2ccccc2)cc1	–	·	–	·	–	–
Cc1cc2oc(=O)cc(CN3CCCCC3)c2cc1C	–	–	–	–	–	–
C/C(CC(=O)Nc1ccc(N(C)C)cc1)=N\NC(=O)c1ccccn1	?	–	50µM	–	?	56µM
COc1cc2nc(SCC(=O)Nc3ccccc3C)n3nc(CCn4c(C)nc5ccccc54)nc3c2cc1OC	–	·	?	·	?	·
CN(C)CCCOc1cccc(Oc2ccccc2)c1	?	–	14µM	–	56µM	?
CCOC(=O)c1sc(-n2[nH]c(C)cc2=O)nc1C	–	–	28.2µM	–	–	–
Cc1ccc(C)c(OCC(O)CN2CCC(C)CC2)c1C (stereo not drawn)	–	–	?	–	–[11.4 µM]	50µM
SMILES	HP1b chromo inh	PI5P4Ka inh	G9a block	PLK1 PBD block	JMJD2A Tudor	BAZ2B inh
CCCC(=O)Nc1ccc2c(c1)nc1n2CCOC1	–	·	?	–	–	–
CCCOc1ccccc1C(=O)N(Cc1ccco1)C1CCS(=O)(=O)C1 (stereo not drawn)	–	–	–	29.9µM	–[11.4 µM]	–
COC(=O)C1=C[C@@H](C(=O)OC)C2C3=C(C(=O)[C@@]2(C)NC(=O)c2ccccc2)[C@H](c2ccccc2)[C@@H]2C(=O)N(c4ccccc4)C(=O)[C@@H]2[C@@H]3C1 (stereo partly drawn)	–	·	·	·	–	·
COc1ccc2sc(-c3ccccc3OC)c(C#Cc3cncn3C)c2c1	–	–	·	–	40µM	·
CCSc1nnc(NC(=O)CSc2nccn2-c2cccc(C)c2C)s1	?	–	?	3.8µM	25µM	?
CCOc1ccc(CN2CCNC(=O)C2CC(=O)NCCc2ccccn2)cc1 (stereo not drawn)	–	–	56µM	–	–	–
CCCc1nnc(NC(=O)COc2ccc3c(c2)OCO3)s1	–	–	–	–	–	–
